For 13 compounds, growth results are on record in PubChem BioAssay (NCI).

This is part of a sample that, as a whole, favours compounds with a hit. Of some 83,000 tested, about 20% had one in any assay.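 Results are percent growth after 48 hours of single-concentration exposure. 100 means growth as in untreated cells, lower positive values show inhibition; negative values down to -100 show cell death.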 Values without a mark were called inactive. The source made the active and inactive calls. The calls were made as follows: active = growth percent below 10; inactive = the rest.

For this test, the system named is MDA-MB-468 breast. Kind of test: NCI-60 one-dose screen, 48 h (100 = growth as untreated, 0 = no growth, -100 = all killed). The note with it: 10 µM unless noted.
As for `CNc1nnc2n(-c3ccccc3)c(=O)c3cnn(-c4ccccc4)c3n12`, the growth is 103%.

For `CCCCOc1nc2ccc(Cl)cc2cc1/C=C/C(=O)/C=C/c1ccc(OC)cc1`, the growth is 113%.

In the case of `O=C(CSc1nc2ccc([N+](=O)[O-])cc2[nH]1)Nc1cccc([N+](=O)[O-])c1`, the growth was -1.47% (active).

In the case of `O=S(=O)(Nc1cc(Cl)cc(Cl)c1)c1ccc(-c2cnc(C3CC3)o2)cc1`, the growth was 2.06% (active).

Consider `O=C1c2nsnc2C(=O)c2c(F)c(F)c(F)c(F)c21`, for which the growth is -50.4% (active).

For the compound `CCOC(=O)C(C)(CSSCC(C)(NC(=O)c1ccc2ccccc2c1)C(=O)OCC)NC(=O)c1ccc2ccccc2c1` (stereo not drawn), the growth was 109%.

Turning to `N=C(N)c1ccc(-c2ccc(-c3ccc(F)cc3)s2)cc1`, the growth is -90.7% (active).

As for `c1ccc2c(c1)Sc1ccccc1S2`, the growth was 93.7%.

As to `Cc1cc(-c2cc(C)c(O)c(C)c2)cc(C)c1O`, the growth was 26.1%.

As to `Cc1cc(=O)oc2cc(OC(=O)CN3CCN(C)CC3)ccc12`, the growth is 101%.

On to `CNC(=O)c1cc(Oc2ccc3nc(NC(=O)NC(C)C)sc3c2)ccn1`, for which the growth was 34.3%.

For `Clc1ccc2c(NCCNc3nc(N4CCOCC4)nc4ccccc34)ccnc2c1`, the growth is 25.1%.

On to `O=C(Cc1ccccc1)Cc1ccccc1`, for which the growth was 99.5%.
